Laboratory results: paper PMC4336329 (PLoS ONE, 2015)
Out of some 310,000 compounds screened, about 14,000 (4.5%) showed an effect of 50% or more. Effects have a minus sign here. The sample holds strong results, similar compounds and a random draw of the others, so the mix is not that of the screen.

molecular target: human ether-à-go-go-related gene (hERG) potassium channel (human, UniProt Q12809); test: primary screen, population patch clamp on CHO cells stably expressing hERG; higher = less effect of the substance
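Also: peak tail current of the secondary pulse compared with the same well before compound.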

Chain of human ether-à-go-go-related gene (hERG) potassium channel (Q12809 whole entry, looked up): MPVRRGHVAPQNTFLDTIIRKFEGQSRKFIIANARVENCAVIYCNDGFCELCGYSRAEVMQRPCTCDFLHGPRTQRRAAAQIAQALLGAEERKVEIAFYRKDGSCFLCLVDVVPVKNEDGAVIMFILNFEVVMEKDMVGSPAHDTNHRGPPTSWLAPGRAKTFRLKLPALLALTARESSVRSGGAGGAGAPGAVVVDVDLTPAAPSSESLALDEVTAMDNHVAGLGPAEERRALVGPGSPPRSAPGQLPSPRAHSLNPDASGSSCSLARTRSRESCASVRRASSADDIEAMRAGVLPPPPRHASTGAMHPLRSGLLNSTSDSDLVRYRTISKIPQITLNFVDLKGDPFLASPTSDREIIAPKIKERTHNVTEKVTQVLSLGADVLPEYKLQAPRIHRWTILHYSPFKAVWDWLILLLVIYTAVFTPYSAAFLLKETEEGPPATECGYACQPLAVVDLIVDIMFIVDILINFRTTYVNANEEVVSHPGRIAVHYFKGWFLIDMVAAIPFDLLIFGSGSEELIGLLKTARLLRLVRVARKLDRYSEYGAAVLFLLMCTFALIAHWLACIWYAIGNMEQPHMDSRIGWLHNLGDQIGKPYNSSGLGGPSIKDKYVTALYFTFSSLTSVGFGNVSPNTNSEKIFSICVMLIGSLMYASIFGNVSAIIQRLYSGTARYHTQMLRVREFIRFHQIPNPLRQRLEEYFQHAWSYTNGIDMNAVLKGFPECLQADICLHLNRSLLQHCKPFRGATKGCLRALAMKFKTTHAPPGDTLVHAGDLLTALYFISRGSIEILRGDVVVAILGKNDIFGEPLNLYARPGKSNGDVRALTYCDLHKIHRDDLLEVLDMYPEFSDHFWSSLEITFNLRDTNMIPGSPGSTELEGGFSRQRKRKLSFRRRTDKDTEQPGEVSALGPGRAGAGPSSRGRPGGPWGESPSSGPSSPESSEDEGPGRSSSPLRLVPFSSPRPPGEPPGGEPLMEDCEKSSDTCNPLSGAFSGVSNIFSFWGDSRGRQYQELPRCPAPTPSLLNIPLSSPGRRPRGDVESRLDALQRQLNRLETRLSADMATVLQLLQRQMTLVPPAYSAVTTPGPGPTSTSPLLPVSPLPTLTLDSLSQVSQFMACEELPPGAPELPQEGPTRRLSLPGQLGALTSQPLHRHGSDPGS

Row | SMILES | hERG current change (%, negative = inhibition) at 10uM [%]
1 | COc1ccc(CN(Cc2ccccn2)S(=O)(=O)c2ccc(-n3cnnn3)c(OC)c2)cc1 | -47.2
2 | O=c1c2cc(NC(=S)NCCN3CCCCCC3)ccc2nc2n1CCCCC2 | -1.38
3 | CCOc1ccc(CN2CCN(Cc3cnn(CC)c3C)CC2CCO)cc1 (stereo not drawn) | -67.8
4 | CC(=O)c1cccc(NC(=S)N2CCCC2)c1 | 9.57
5 | CCOc1ccc(NC(=O)CN2CCCC2c2cccs2)cc1S(=O)(=O)N1CCCCC1 (stereo not drawn) | -11.8
6 | COCc1cc(=O)[nH]c(Sc2c(-c3ccccc3)c3ccc(Cl)cc3[nH]c2=O)n1 | 20.4
7 | CN1CCN(S(=O)(=O)c2ccc(NC(=O)COc3ccccc3Cl)cc2)CC1 | 20.1
8 | Cl.OC(COc1ccc2c(c1)OCO2)CN1CCc2ccccc2C1 (stereo not drawn) | -28.5
9 | COc1cc(C(=O)N2CCN(C(=O)c3cc(-c4ccc(Br)cc4)n[nH]3)CC2)cc(OC)c1OC | -73.3
10 | Cl.N=c1sccn1CC(=O)Nc1cccc2ccccc12 | 2.9
11 | Cc1ccc(C(=O)N/C(=C\c2cccs2)C(=O)N2CCCCCC2)cc1 | -50.7
12 | CCN(C(=O)COC(=O)c1ccc2[nH]c3c(c2c1)CCCC3)C1CCS(=O)(=O)C1 (stereo not drawn) | -8.35
13 | CC1(C)Cc2cccc(OCC(=O)N3CCN(c4cccc(C(F)(F)F)c4)CC3)c2O1 | 1.57
14 | O=C(Nc1ccccc1Br)C(=O)N1CCCC1 | 3.44
15 | COCCCn1c(SCCc2ccccc2)nc2cc(OC)c(OC)cc2c1=N | -12.7
16 | CCc1cc2c(=O)n(CC(=O)NC3CCCCC3)cnc2s1 | 4.86
17 | CCCN1CNC(=S)N(c2cccc(C)c2)C1 | 17
18 | CCCCOc1cc(C(=O)NCCN(CC)CC)c2ccccc2n1 | -65.9
19 | O=c1oc2cc(OCc3ccc(C(F)(F)F)cc3)ccc2cc1-c1ccccn1 | 10.4
20 | CCN(CC)CCCn1c2c(c(SCC(=O)Nc3cccc4ccccc34)nc1=O)CCC2 | -56.6
21 | O=C(Nc1ccc(-n2cnnn2)cc1)C(c1ccccc1)c1ccccc1 | 8.56

Row | SMILES | hERG current change (%, negative = inhibition) at 10uM [%]
22 | Cl.OC(COC(c1ccc(Cl)cc1)c1ccc(Cl)cc1)CN1CCc2ccccc2C1 (stereo not drawn) | -61.6
23 | Cc1ccc(NC(=O)c2sc3nc4c(c(-c5ccco5)c3c2N)CCC4)cc1 | 11.6
24 | CCOC(=O)Cc1csc(NC(=O)COc2ccc3c(c2)CCC3)n1 | -1.14
25 | CCSc1nnc(NC(=O)[C@@H](NC(=O)c2ccccc2F)C(C)C)s1 | -8.27
26 | Cc1ccc(-c2nnn(CC(=O)N(Cc3ccco3)C(C(=O)NC(C)(C)C)c3cccs3)n2)o1 (stereo not drawn) | -19.2
27 | CC(=O)Nc1ccc(NC(=O)C(C)Oc2ccccc2C(=O)NCc2ccccc2)cc1 (stereo not drawn) | -46.9
28 | COc1ccc(S(=O)(=O)Nc2ccc3oc(C)c(C(=O)O)c3c2)cc1 | 21.3
29 | O=C(N/N=C/c1cn[nH]c1-c1ccc(F)cc1)c1ccncc1 | 6.55
30 | COc1ccc(CCN(C)C(=O)CSc2nnc(-c3ccco3)o2)cc1OC | -21.3
31 | COC(=O)c1c(C(=O)OC)c(-c2ccc(OC)cc2)n2c1CS(=O)C2 (stereo not drawn) | 10.1
32 | COCCn1c(SCC(=O)Nc2ccc(C(C)=O)cc2)nc2c([nH]c3ccccc32)c1=O | 1.97
33 | Cc1ccc(CN2CCCC(C(=O)N3CCCC3)C2)cc1.O=C(O)C(=O)O (stereo not drawn) | -5.83
34 | Cn1c(SCc2nc(-c3ccc(Cl)cc3)no2)nnc1-c1ccccc1 | -22.5
35 | O=C(O)C(=O)O.c1ccc(CN2CCN(CCOCCOc3cccc4ccccc34)CC2)cc1 | -43.3
36 | C=CCc1cc(Cl)ccc1OCCn1ccnc1.O=C(O)C(=O)O | -10.1
37 | CC(C(N)=O)N1CC(c2ccc(Cl)cc2)CC1=O (stereo not drawn) | -10.8
38 | CN(C)c1ccc(C2N(C(=O)N3CCOCC3)CCN2S(=O)(=O)c2ccccc2)cc1 (stereo not drawn) | 3.98
39 | O=C(Cc1ccc(Cl)cc1)Nc1ccccc1N1CCN(C(=O)c2ccccc2)CC1 | -72.1
40 | O=C(Oc1cccc(-c2cnc3ccccc3n2)c1)c1ccco1 | -5.02
41 | CN(Cc1ccc(F)cc1)C(=O)c1cccc(NS(=O)(=O)c2ccccc2)c1 | -13.4
42 | CC(=O)c1c(C)oc2ccc(N(C(C)=O)S(=O)(=O)c3cccc([N+](=O)[O-])c3)cc12 | 8.76
